SMILES strings stand for the structures. Inconclusive results are not listed. The source made the active and inactive calls.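 The calls were made as follows: active = potency, the concentration giving half inhibition in the gel assay, of 75 µM or lower; inconclusive = potency above 75 µM yet under 100 µM; inactive = potency of 100 µM or weaker, or none.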

This is an account of results in PubChem BioAssay AID624346 (National Center for Advancing Translational Sciences (NCATS), 2012).

Ubiquitin carboxyl-terminal hydrolase 1 (Homo sapiens) + WD repeat-containing protein 48 (Homo sapiens), sequence (O94782 whole entry, looked up): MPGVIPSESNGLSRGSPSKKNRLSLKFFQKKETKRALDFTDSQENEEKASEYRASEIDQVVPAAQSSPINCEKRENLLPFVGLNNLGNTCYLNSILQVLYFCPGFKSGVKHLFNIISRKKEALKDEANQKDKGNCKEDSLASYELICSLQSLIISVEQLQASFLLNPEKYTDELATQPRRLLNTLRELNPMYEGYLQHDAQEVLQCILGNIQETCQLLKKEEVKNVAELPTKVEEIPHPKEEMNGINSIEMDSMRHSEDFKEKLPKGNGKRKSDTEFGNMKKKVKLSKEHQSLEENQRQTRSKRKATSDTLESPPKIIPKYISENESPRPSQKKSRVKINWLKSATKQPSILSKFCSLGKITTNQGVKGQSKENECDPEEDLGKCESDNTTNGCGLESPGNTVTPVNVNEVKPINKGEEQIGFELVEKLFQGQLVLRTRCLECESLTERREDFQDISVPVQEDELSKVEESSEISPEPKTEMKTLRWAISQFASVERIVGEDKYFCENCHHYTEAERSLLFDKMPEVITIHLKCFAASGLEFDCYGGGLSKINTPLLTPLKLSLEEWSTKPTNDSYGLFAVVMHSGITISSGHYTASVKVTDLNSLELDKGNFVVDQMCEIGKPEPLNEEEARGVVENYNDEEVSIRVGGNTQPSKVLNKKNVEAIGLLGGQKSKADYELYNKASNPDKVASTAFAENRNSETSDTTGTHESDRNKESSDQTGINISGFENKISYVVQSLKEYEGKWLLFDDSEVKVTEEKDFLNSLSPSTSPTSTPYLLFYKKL
Ubiquitin carboxyl-terminal hydrolase 1 (Homo sapiens) + WD repeat-containing protein 48 (Homo sapiens), sequence (Q8TAF3 whole entry, looked up): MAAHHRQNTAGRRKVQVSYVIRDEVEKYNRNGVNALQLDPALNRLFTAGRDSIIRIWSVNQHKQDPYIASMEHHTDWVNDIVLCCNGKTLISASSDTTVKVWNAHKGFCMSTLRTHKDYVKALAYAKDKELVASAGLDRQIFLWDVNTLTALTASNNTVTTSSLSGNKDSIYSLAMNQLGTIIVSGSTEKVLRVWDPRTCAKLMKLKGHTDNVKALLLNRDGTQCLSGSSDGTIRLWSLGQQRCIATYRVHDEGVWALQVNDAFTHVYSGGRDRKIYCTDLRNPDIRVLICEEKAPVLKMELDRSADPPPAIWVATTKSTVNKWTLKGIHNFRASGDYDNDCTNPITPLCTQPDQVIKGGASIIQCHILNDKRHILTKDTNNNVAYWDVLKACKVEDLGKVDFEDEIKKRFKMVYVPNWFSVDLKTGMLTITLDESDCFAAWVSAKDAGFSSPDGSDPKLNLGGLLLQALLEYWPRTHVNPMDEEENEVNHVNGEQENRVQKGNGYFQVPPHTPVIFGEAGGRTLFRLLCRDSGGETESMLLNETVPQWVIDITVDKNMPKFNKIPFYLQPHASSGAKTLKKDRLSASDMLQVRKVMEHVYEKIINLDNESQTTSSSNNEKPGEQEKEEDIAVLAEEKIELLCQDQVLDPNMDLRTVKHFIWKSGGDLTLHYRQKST

For this assay, the target named is Ubiquitin carboxyl-terminal hydrolase 1 (Homo sapiens) + WD repeat-containing protein 48 (Homo sapiens) (UniProt O94782+Q8TAF3). Briefly: Inhibitors of USP1/UAF1: Hit Validation in USP1 Diubiquiting Gel Assay. The settings on record: USP1/UAF1 K63 diubiquitin cleavage, SDS-PAGE gel. From the text:
Deubiquitinating enzymes (DUBs) are a class of enzymes that can cleave isopeptide bond formed between the C-terminal carboxylate of ubiquitin and a lysine side-chain amino group on the target protein. Among them, ubiquitin specific proteases (USPs) constitute the largest DUB family. Human USPs are emerging as promising targets for pharmacological intervention because of their connection to a number of human diseases, including prostate, colon and breast cancer (1, 2), pediatric acute lymphoblastic leukemia (3), and familial cylindromatosis (4). The advantage of inhibiting USPs lies in the potential specificity of therapeutic intervention that can lead to better efficacy and reduce nonspecific side effects. In a collaboration between the University of Delaware and the NIH Chemical Genomics Center, a high-throughput screen assay was developed to screen for USP1/UAF1 inhibitors. This miniaturized assay has a fluorescent read-out and is used to screen the NIH Molecular Libraries Small Molecule Repository (MLSMR) in order to identify a small molecule that inhibits USP1. Follow-up assays have also been developed to further test the hits from the primary screen. This assay validates the hits identified from the primary screen using a USP1 diubiquiting gel assay. NIH Chemical Genomics Center [NCGC] NIH Molecular Libraries Probe Centers Network [MLPCN] MLPCN Grant: DA030552 Assay Submitter (PI): Zhihao Zhuang, University of Delaware 1. Priolo, C., et al. (2006) The isopeptidase USP2a protects human prostate cancer from apoptosis. Cancer Res 66, 8625-8632 2. Popov, N., et al. (2007) The ubiquitin-specific protease USP28 is required for MYC stability. Nat Cell Biol 9, 765-774 3. De Pitta, C., et al. (2005) A leukemia-enriched cDNA microarray platform identifies new transcripts with relevance to the biology of pediatric acute lymphoblastic leukemia. Haematologica 90, 890-898 4. Kovalenko, A., et al. (2003) The tumour suppressor CYLD negatively regulates NF-kappaB signalling by deubiquitination. Nature 424, 801-805
The inhibition assay contains 100 nM for USP1/UAF1, 2 microM K63 linked diubiquitin, and inhibitors at varied concentrations (0.08 microM - 114 microM). The reaction was allowed for 1 hour at 37 degrees C, and quenched by the addition of Laemmli sample buffer. The reaction product was separated on a 20% denaturing SDS-PAGE gel and stained with Coomassie Blue. The intensity of the individual diubiquitin and monoubiquitin band was quantified using Quantity One 4.3.1 (Biorad, Hercules, CA). The percentage of the conversion was determined and used to calculate the reaction rate. The rate was plotted against inhibitor concentrations and fitted to determine the IC50 values using GraphPad Prism (GraphPad Software, Inc. La Jolla, CA).
On to `Fc1ccc(Nc2nc(-c3cccnc3)nc3ccccc23)cc1`, for which the outcome was inactive. As for `FC(F)(F)c1ccccc1-c1nc(NCc2cccnc2)c2ccccc2n1`, the result was inactive. With `COc1ccccc1-c1nc(NCc2ccccc2)c2ccccc2n1`, the Potency is 6.4 µM (active).

With `COc1ccccc1-c1nccc(NCc2ccccc2)n1`, the Potency was 16.9 µM (active). `FC(F)(F)c1ccccc1-c1nccc(NCc2cccs2)n1`: the outcome was inactive. Regarding `COc1cccc(-c2nccc(NCc3cccc(C)c3)n2)c1`, the Potency was 13 µM (active).

`COc1ccc(CNc2nc(-c3ccccc3OC)nc3ccccc23)c(OC)c1`: the Potency is 14.5 µM (active).

Regarding `COc1ccccc1-c1nc(NCc2cccs2)c2ccccc2n1`, the Potency is 21.3 µM (active). Turning to `COc1ccccc1CNc1nc(-c2ccc(N(C)C)cc2)nc2ccccc12`, the Potency is 10 µM (active). Consider `Cc1cccc(CNc2ccnc(-c3ccccc3C(F)(F)F)n2)c1`, for which the Potency was 3 µM (active). Turning to `c1ccc2c(Nc3ccncc3)nc(-c3ccc4c(c3)OCO4)nc2c1`, the Potency was 28.6 µM (active). The same measure, in the same setting: in the case of `COc1ccccc1CNc1ccnc(-c2ccccc2C(F)(F)F)n1` it was 4.2 µM (active); in that of `FC(F)(F)c1ccccc1-c1nccc(NCc2ccccc2)n1`, 9.6 µM (active).

On to `Cc1cccc(CNc2ccnc(-c3ccccc3Cl)n2)c1`, for which the outcome was inactive. Consider `Cc1ccccc1-c1nc(NCc2cccs2)c2ccccc2n1`, for which the Potency was 6 µM (active).

`N#Cc1cccc(-c2ccc3ncnc(NCc4ccccc4)c3c2)c1`: the Potency was 26.6 µM (active).

`Clc1ccccc1-c1nccc(NCc2ccccc2)n1`: the Potency was 20 µM (active). Take `Cc1noc(C)c1-c1nc(NCc2cccs2)c2ccccc2n1`: the Potency is 5 µM (active). As for `COc1ccc(CNc2ccnc(-c3ccccc3C(F)(F)F)n2)c(OC)c1`, the Potency is 4.5 µM (active). Still for that read-out and setting: the result for `COc1ccccc1-c1nccc(NCc2cccc(C)c2)n1` reads 18.8 µM (active); that for `COc1ccccc1-c1cc(NCc2ccccc2)ncn1`, 10.9 µM (active); that for `FC(F)(F)c1ccccc1-c1nc(NCc2cccs2)c2ccccc2n1`, 3.3 µM (active). With `Cc1cccc(CNc2cc(-c3ccccc3C)ncn2)c1`, the Potency was 26.3 µM (active).

Regarding `Cc1ccccc1-c1nc(NCc2cccnc2)c2ccccc2n1`, the result was inactive.
